# HttQ103 aggreg – reduces HttQ103-GFP aggregates in PC12 cells | PC12 HttQ103-GFP aggregates, Acumen cytometry, 40 h | Potency, µM (titrated, usually from 46.1 µM), inactives show top-dose activity change, negative = inhibition, actives largely listed as inhibitors | actives 1.1% (n = 220,000); active = well fitted curve in the direction sought with a large enough effect; inconclusive = small, poorly fitted or top-dose-only effect, or another doubt; inactive = no such curve, though single readings can be large; an effect the other way counts as inactive or inconclusive; also: % is scaled to controls: 0 for no effect and ±100 for the full control effect; nearly all actives have a fitted effect of over 60% in size
#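 Huntingtin Q103 exon 1–GFP aggregates in induced PC12 cells (100 nM tebufenozide) were quantified by cytometry from lysates, with compounds dosed in titration.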
# HPGD inh – inhibitors of human 15-hydroxyprostaglandin dehydrogenase (HPGD) | purified HPGD, NADH fluorescence kinetic, PGE2 substrate | Potency, µM, for inactives: top-dose activity change, negative = inhibition, most hits filed as inhibitors | actives 4.3% (n = 150,000); also: % is scaled to controls: 0 for no effect and ±100 for the full control effect
#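 20 nM HPGD preincubated 15 min at room temperature with compound in 50 mM Tris-HCl pH 8, 0.01% Tween 20. Started with 1 mM NAD+ and 30 uM prostaglandin E2; NADH fluorescence (360/450 nm) read 5 times over 30-s intervals, last minus first.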
# Lamin A splicing – changes lamin A minigene splicing in HeLa cells; HeLa LMNA splicing GFP/RFP minigene ratio, 48 h; Potency, µM (doses to about 46.1 µM), inactives show top-dose ratio change, negative = inhibition, usual class: inhibitors; actives 0.01% (n = 200,000); active = well fitted inhibition curve with a large enough effect in the signal ratio, with a control signal flat, not every such curve was filed as active; inconclusive = small, poorly fitted or top-dose-only effect, or effect the other way, or a change in a side signal; the % refers to the signal ratio; also: % is scaled to controls: 0 for no effect and ±100 for the full control effect
#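 S3 HeLa cells stably expressing lamin A-EGFP splicing minigene plus DsRed2, 600 cells/well, 48 h compound exposure at 37C. Laser-scanning cytometry; analysed as GFP (500-530 nm)/RFP (575-640 nm) total intensity ratio; 0.5% DMSO vehicle.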
# ALDH1A1 block – ALDH1A1 (human) enzyme inhibition | P00352 | Purified ALDH1A1, NADH fluorescence, propionaldehyde substrate | Potency, µM (top dose mostly 75.3 µM), without a hit: at the highest dose activity, negative = inhibition, actives largely listed as inhibitors | actives 7.3% (n = 220,000) | AID 1030;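 also: plate controls were no enzyme wells and a reference inhibitor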
# Target sequence (P00352 whole entry, looked up): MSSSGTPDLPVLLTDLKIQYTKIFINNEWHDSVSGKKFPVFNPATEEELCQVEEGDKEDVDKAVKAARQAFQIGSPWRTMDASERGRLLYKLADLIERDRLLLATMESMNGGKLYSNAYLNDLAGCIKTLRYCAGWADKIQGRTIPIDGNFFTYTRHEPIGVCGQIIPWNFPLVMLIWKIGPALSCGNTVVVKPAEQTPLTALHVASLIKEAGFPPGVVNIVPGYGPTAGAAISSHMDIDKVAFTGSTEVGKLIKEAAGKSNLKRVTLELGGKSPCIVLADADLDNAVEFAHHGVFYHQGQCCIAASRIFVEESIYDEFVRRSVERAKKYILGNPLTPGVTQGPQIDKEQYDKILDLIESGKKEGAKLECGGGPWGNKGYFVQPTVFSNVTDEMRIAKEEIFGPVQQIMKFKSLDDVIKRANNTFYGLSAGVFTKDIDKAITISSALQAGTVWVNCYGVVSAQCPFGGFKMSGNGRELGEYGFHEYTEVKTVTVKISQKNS
# HTT ATP protect – protects HTT-Q103 PC12 cells, measured by ATP; Potency, µM (series often up to 56.4 µM), for inactives: cytoprotection (ATP increase), usual class: activators; PC12 HTT-Q103 induced, cytoprotection, ATP luminescence, 40 h; actives 0.14% (n = 230,000); AID 1471; active = well fitted curve in the direction sought with a large enough effect; inconclusive = small, poorly fitted or top-dose-only effect, or another doubt; inactive = no such curve, though single readings can be large; an effect the other way counts as inactive or inconclusive; also: % of control where 0% means no effect; nearly all actives have a fitted effect of over 45% in size
#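 Compounds added alongside 100 nM tebufenozide, which induces toxic Q103 huntingtin exon 1-GFP in stable PC12 cells; surviving cells quantified by luminescent ATP measurement. Medium: phenol red-free DMEM, 5% equine and 5% calf serum.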
# * marks the source's active call; other numbers are inactive results; ? = inconclusive; · = not tested or not shown; [ ] = another dose, or the depositor's remark. An excerpt weighted towards active compounds, which were near 8.8% of everything screened. Unless noted, calls follow the shape of the dose curve; as a rule, active = well fitted inhibition curve with a large enough effect (not every such curve was filed as active); inconclusive = small, poorly fitted or top-dose-only effect, or another doubt; inactive = no such curve, though single readings can be large or run the other way. Potency is read from the fitted curve at half-maximal effect.
SMILES,HttQ103 aggreg,HPGD inh,Lamin A splicing,ALDH1A1 block,HTT ATP protect
COCCCNC(=O)c1cc2n(n1)CCCN(Cc1ccc(C)cc1)C2=O,·,·,9%[46 µM],·,·
CC(N)(C(=O)O)c1cccc(CC(=O)O)c1 (configuration not stated),·,·,·,-7%,-21%
CCCc1cc(-c2n[nH]c(=S)n2-c2cccc(C)c2)cs1,8%[9.22 µM],·,-12%[9.22 µM],?,-79%
COc1cccc(Cn2c(=O)c(-c3ccc(Cl)cc3)nc3cnc(N4CCNCC4)nc32)c1,·,·,?,?,-6%
O=C(c1ccccc1)c1ccc(OCCn2cnc3ccccc3c2=O)cc1,?,4.5µM*,11%,?,-23%
CCc1cnc2c(c1SCC(=O)c1ccc(Cl)cc1)c(=O)n(C)c(=O)n2C,·,·,2%[46 µM],·,·
O=C(c1nn(Cc2ccccc2)c(=O)c2ccccc12)N1CCN(C/C=C/c2ccccc2)CC1,-24%,-5%,11%,13µM*,-67%
S=C(c1ccc(-c2ccccc2Cl)o1)N1CCCCC1,?,28µM*,?,?,-32%[10 µM]
C[C@H](NC(=O)c1nc[nH]c1C(=O)NC(c1ccccc1)c1ccccc1)C(=O)OC(C)(C)C,-14%[9.22 µM],·,·,2µM*,-19%[10 µM]
CS(=O)(=O)Nc1ccc(C(=O)N2CCc3ccccc3C2)cc1,1%[9.22 µM],·,?,-5%,14%[10 µM]
O=C1c2ccccc2S(=O)(=O)N1CC1CC(c2ccc(Cl)cc2)=NO1 (configuration not stated),11%,18µM*,?,5.6µM*,·
O=C(Nc1ccc(F)cc1)C1CCN(c2nnnn2-c2ccccc2)CC1,18%,-8%,-6%,14µM*,-21%[10 µM]
CC(=O)NCCCS(=O)(=O)O,3%,·,·,·,6%
O=[N+]([O-])c1ccc(O)c(/C=N/n2cnnc2)c1,5%,-18%,-14%,20µM*,32%[10 µM]
CCCCC(=O)NC(=S)NNC(=O)CCc1ccccc1,20%[9.22 µM],·,·,·,7%[10 µM]
COC(=O)c1ccc(CSc2nc3ccc(S(=O)(=O)N4CCOCC4)cc3[nH]2)cc1,-1%,28µM*,2%,-4%,-2%[10 µM]
COCCCn1c(SCC(=O)NNC(=O)c2cccc(O)c2)nnc1-c1ccncc1,-3%[9.22 µM],·,·,14%,-2%[10 µM]
COc1cccc(-c2nc(NCc3cccnc3)c3ccccc3n2)c1,·,·,?,0%,-76%
CC(C)=NNC(=O)c1c(O)c2ccccc2[nH]c1=O,-8%[9.22 µM],·,·,13µM*,15%[10 µM]
CCc1ccc(-n2cccc2/C=C2/C(=N)N3C(=NC2=O)SN=C3S(C)(=O)=O)cc1,2%,·,20%[9.22 µM],?,-31%
O=C(CCS(=O)(=O)c1cc(Br)cc2c1N(C(=O)C1CC1)CC2)NCc1ccco1,-2%,-16%,15%,11µM*,10%
CCOC(=O)CCSc1n[nH]c(=S)s1,3%[9.22 µM],·,·,1.8µM*,2%[10 µM]
COc1ccc(C)cc1NC(=O)CSc1nc(=O)n(Cc2ccccn2)c2c1CCC2,·,·,-13%[46 µM],·,·
COc1ccc(Cn2ccnc2CO)cc1[N+](=O)[O-],?,·,·,6.3µM*,?
CCn1c(C(=O)NCc2cccnc2)cc2sc(Cl)cc21,-16%,16µM*,-4%,-4%,-12%[10 µM]
SMILES,HttQ103 aggreg,HPGD inh,Lamin A splicing,ALDH1A1 block,HTT ATP protect
Cc1cc(SCC(=O)NCCC2=CCCCC2)nc2ccccc12,-2%,25µM*,-2%,34%,30%[10 µM]
Cc1cc(C)cc(OCCSc2nc3ccc(NC(=O)c4cccs4)cc3s2)c1,·,·,3%[46 µM],·,·
Cc1occc1C(=O)N1CCN(S(C)(=O)=O)CC1,-7%,4%,2%,20µM*,6%[0.074 µM]
COc1ccc(CC(=O)Nc2ncc([N+](=O)[O-])s2)cc1OC,3%[9.22 µM],·,?,20µM*,-11%[10 µM]
O=C1c2oc3ccccc3c(=O)c2C(c2cccc(F)c2)N1CCCO (configuration not stated),?,1%,-2%,14µM*,9%
Cn1c(N)c(C(=O)COC(=O)CNS(=O)(=O)c2cccc(Cl)c2)c(=O)n(C)c1=O,0%,-6%,-15%,?,20%[10 µM]
O=C(O)c1cc2c(cc1S(=O)(=O)O)[C@H]1[C@@H](C3[C@H]2[C@@]2(Cl)C(Cl)=C(Cl)C3(Cl)C2(Cl)Cl)[C@]2(Cl)C(Cl)=C(Cl)C1(Cl)C2(Cl)Cl (some centres not stated),·,?,·,-11%[13.5 µM],·
CSc1nc2c(c(=O)[nH]c(=O)n2C)n1C/C=C(\C)Cl,13%,?,-3%,25µM*,-10%[0.074 µM]
Cc1cc(C2=NNC(=NC3CC3)SC2)c(C)n1-c1c(C)n(C)n(-c2ccccc2)c1=O,?,-19%,-4%,25µM*,·

# Screening results as filed in PubChem BioAssay.
